# Measurements reported in the supplement of paper PMC6411743.
# ± gives the standard deviation of the averaged measurements. The full data set covers some 5,400 targets. This sample favours those with the largest changes.
# Compound: Nc1nc2c(ncn2[C@@H]2O[C@H](COP(=O)(O)OP(=O)(O)OP(=O)(O)O)[C@@H](O)[C@H]2O)c(=O)[nH]1 [guanosine triphosphate]
# Experiment: NP40-soluble protein abundance relative to vehicle (solubility fold change) (ratio); higher = more soluble protein in presence of GTP
# Method: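 Solubility proteome profiling in Jurkat crude lysate. Lysate was treated with Mg-GTP (0.1-10 mM) for 10 min at room temperature and 3 min at 37 °C, then solubilised with 0.8% NP40 and benzonase, followed by ultracentrifugation. Proteins were quantified by TMT10 LC-MS/MS; the value is the NP40-soluble abundance relative to the NP40-processed vehicle, from 3 independent experiments.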
# UniProt Q8WUM4, sequence (Q8WUM4 whole entry): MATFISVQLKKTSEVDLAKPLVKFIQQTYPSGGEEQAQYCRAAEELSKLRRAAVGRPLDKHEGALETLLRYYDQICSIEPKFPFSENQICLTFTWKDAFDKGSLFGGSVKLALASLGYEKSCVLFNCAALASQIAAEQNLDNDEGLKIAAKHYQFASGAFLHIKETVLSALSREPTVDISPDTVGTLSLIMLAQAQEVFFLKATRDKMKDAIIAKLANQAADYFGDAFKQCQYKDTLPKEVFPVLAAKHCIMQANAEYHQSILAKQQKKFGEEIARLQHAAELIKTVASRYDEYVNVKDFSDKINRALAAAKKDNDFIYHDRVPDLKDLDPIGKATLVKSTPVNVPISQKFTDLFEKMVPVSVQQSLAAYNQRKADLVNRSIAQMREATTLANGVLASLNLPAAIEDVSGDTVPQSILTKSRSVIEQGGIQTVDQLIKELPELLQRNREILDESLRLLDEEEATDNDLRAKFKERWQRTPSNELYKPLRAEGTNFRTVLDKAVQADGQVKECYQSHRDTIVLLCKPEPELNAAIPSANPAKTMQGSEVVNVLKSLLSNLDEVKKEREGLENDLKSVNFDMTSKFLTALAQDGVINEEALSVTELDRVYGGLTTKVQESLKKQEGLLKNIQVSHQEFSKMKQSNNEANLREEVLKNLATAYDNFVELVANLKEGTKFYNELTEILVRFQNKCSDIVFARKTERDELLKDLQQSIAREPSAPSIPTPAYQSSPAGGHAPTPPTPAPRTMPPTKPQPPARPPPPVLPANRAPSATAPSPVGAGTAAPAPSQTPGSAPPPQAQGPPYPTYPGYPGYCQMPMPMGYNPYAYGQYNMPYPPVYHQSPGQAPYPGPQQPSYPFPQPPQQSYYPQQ
# UniProt Q02880, sequence (Q02880 whole entry): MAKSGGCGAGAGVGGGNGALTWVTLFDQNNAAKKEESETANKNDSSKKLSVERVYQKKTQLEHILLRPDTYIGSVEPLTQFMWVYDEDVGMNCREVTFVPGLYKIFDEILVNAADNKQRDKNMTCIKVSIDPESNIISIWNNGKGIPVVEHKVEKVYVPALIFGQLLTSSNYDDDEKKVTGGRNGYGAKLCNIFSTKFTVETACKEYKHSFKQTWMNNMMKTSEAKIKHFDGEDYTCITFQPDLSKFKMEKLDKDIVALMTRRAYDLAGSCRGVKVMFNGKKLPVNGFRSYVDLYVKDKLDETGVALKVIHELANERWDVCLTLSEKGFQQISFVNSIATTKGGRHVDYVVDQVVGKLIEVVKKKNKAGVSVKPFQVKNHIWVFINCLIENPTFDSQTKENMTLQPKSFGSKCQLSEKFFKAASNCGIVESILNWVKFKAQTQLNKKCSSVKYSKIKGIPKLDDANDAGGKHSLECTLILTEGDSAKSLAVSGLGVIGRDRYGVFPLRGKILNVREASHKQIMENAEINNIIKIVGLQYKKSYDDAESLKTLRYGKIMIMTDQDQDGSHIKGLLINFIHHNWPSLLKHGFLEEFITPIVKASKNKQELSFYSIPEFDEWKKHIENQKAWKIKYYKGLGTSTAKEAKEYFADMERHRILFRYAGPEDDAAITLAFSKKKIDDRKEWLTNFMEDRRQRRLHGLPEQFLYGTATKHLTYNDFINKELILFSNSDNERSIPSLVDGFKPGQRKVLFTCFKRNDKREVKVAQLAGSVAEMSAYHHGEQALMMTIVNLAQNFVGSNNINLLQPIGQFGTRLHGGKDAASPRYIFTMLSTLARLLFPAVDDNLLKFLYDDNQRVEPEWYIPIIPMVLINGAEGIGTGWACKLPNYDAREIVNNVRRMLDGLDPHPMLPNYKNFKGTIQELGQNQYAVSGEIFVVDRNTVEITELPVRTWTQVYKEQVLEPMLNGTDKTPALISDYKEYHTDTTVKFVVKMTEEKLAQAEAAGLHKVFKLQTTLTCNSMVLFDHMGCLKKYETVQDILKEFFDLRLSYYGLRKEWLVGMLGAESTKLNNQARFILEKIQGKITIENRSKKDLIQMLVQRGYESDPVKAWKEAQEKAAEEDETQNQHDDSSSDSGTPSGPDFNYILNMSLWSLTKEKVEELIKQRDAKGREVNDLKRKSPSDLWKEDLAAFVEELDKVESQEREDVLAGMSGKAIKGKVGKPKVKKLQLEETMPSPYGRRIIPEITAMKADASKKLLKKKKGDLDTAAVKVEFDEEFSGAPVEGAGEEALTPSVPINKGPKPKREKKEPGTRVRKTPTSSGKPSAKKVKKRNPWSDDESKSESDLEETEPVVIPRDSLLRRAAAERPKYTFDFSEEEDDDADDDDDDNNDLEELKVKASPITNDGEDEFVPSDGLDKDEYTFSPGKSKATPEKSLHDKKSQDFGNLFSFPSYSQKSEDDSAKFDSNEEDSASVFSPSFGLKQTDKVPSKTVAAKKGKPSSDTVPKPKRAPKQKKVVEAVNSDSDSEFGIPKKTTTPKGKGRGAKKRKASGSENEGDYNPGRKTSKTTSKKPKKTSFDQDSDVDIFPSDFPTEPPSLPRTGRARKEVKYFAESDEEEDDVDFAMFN
# UniProt Q86U86, sequence (Q86U86 whole entry): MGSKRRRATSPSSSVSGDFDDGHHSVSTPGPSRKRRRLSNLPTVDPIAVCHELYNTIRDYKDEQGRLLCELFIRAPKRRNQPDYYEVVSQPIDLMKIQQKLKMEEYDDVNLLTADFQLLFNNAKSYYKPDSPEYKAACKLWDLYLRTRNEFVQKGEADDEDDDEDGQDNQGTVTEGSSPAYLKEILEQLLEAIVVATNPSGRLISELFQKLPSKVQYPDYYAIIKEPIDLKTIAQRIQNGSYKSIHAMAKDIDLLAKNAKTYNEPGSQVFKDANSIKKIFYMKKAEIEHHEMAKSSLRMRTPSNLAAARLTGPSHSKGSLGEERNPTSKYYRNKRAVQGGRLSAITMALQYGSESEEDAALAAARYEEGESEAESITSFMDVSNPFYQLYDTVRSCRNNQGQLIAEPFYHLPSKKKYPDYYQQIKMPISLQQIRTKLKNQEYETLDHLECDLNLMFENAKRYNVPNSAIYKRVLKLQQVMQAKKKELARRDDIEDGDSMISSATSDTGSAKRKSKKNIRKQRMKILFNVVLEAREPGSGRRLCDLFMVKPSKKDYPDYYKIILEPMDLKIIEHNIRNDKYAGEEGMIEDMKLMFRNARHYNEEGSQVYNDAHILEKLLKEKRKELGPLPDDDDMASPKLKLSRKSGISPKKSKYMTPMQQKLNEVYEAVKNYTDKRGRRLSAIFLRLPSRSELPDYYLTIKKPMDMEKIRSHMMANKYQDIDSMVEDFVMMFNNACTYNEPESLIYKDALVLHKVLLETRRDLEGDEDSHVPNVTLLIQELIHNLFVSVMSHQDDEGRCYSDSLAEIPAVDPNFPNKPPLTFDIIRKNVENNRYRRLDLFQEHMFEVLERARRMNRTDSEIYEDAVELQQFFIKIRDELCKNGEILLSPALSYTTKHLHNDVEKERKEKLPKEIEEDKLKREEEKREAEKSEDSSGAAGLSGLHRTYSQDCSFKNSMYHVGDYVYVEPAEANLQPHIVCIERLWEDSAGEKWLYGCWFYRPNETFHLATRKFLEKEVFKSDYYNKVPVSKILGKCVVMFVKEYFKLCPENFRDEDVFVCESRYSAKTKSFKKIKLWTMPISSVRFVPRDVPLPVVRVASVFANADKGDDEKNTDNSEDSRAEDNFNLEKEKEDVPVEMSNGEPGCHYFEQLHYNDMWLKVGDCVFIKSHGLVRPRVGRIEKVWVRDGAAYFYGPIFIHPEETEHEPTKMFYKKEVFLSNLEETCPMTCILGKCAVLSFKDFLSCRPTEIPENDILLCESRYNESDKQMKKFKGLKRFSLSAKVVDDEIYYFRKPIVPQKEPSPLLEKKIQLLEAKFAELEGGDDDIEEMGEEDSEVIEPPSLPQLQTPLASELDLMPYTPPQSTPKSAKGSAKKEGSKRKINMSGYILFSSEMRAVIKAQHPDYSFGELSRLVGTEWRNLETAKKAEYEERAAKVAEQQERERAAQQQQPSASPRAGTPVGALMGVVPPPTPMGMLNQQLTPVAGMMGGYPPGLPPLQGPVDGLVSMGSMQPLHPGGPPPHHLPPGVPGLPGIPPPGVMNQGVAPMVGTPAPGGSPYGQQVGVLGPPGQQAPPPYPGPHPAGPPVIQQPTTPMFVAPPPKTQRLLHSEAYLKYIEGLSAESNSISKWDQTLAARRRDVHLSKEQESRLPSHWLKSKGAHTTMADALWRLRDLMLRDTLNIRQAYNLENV
# UniProt Q6I9Y2, sequence (Q6I9Y2 whole entry): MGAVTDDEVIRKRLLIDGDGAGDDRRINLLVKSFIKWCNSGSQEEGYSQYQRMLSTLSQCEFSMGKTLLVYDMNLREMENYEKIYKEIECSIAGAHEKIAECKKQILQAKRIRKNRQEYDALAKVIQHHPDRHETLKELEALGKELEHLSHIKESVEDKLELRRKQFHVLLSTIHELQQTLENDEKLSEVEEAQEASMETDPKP
Target,NP40-soluble protein abundance (concentration: 0.1mM),NP40-soluble protein abundance (concentration: 0.5mM),NP40-soluble protein abundance (concentration: 1mM),NP40-soluble protein abundance (concentration: 2mM),NP40-soluble protein abundance (concentration: 4mM),NP40-soluble protein abundance (concentration: 6mM),NP40-soluble protein abundance (concentration: 8mM),NP40-soluble protein abundance (concentration: 10mM)
UniProt Q02880|Q02880-2,1.08 ± 0.06,1.09 ± 0.065,1.21 ± 0.06,1.37 ± 0.11,1.68 ± 0.17,1.85 ± 0.27,1.99 ± 0.26,2.08 ± 0.34
THOC7 (UniProt Q6I9Y2),0.999 ± 0.13,1.15 ± 0.095,1.6 ± 0.23,1.92 ± 0.32,2.31 ± 0.58,2.51 ± 0.63,2.43 ± 0.56,2.78 ± 0.98
UniProt Q86U86|Q86U86-8|Q86U86-2|Q86U86-4|Q86U86-5|Q86U86-7|Q86U86-9,1.07 ± 0.048,1.14 ± 0.078,1.21 ± 0.092,1.38 ± 0.11,1.53 ± 0.12,1.61 ± 0.16,1.72 ± 0.16,1.78 ± 0.18
UniProt P62805,0.891 ± 0.063,0.855 ± 0.058,0.972 ± 0.027,0.963 ± 0.053,1.08 ± 0.048,1.22 ± 0.054,1.2 ± 0.067,1.76 ± 0.14
PDCD6IP (UniProt Q8WUM4),0.945 ± 0.046,0.957 ± 0.053,0.943 ± 0.061,0.889 ± 0.075,0.873 ± 0.084,0.895 ± 0.064,0.904 ± 0.053,0.883 ± 0.07
